Source: PubChem BioAssay (SRMLSC)
In the library only some 6.3% were active in any assay of this set; here they are far more common.
MK inhibit: S. pneumoniae mevalonate kinase inhibition | purified MK, PK/LDH-coupled NADH absorbance 340 nm | inhibition, % at 10 µM | hit rate 0.48% among 65,000 | AID 555;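 active means ranked among the strongest by inhibition in the single 10 µM screen, a fixed top-ranked set picked for dose follow-up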
Autofluor 339: intrinsic fluorescence of library compounds, ex339/em460 – biochemical, MLSMR library, data from DPM-DC assay, artefact control, profiling panel; compound autofluorescence, ex339/em460 nm, NADH buffer; active compounds read high; 1 = no-compound wells, NADH background; fluorescence fold increase at 10 µM; hit rate 5.5% among 65,000;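 active means at 10 µM, mean starting fluorescence two-fold or more over control wells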;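 further: signal is the first read of a kinetic run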
DPM-DC inhibit: S. pneumoniae DPM-DC inhibition. purified DPM-DC, PK/LDH coupled NADH fluorescence. calls only at 10 µM. hit rate 0.49% among 65,000. AID 556;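 active means the 320 compounds with the highest percent inhibition in the single-dose primary screen, excluding strongly autofluorescent ones, cut at about 32% in these data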;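 further: kinetic rate of NADH fluorescence loss reporting ADP formed by the decarboxylase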
Spn PMK inh: inhibitors of Streptococcus pneumoniae phosphomevalonate kinase; purified PMK, PK/LDH-coupled NADH absorbance 340 nm; inhibition, % at 10 µM; hit rate 0.49% among 65,000; AID 539;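 active means top-ranked compounds by inhibition in the single 10 µM screen, taking a fixed number of the strongest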;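 further: 0% = full reaction with DMSO carrier and 100% = background rate without enzyme reaction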
NADH coupling: inhibition of NAD/NADH coupling enzymes, library profiling. coupled PK/LDH NADH assays, four targets. IC50, µM (doses to about 10 µM), inactives show top-dose inhibition. hit rate 0.02% among 65,000. AID 774;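 active means single-dose screening hits from any of four coupled enzyme assays that gave an IC50 when retested across doses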;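 further: the DPM-DC format reads NADH fluorescence rather than 340 nm absorbance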
Abs 340nm: compound absorbs light at 340 nm. compound absorbance at 340 nm, fold over control. fold change at 10 µM. 65,000 tested, under 10 active;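 active means at 10 µM dose, initial 340 nm absorbance at least 2 fold that of control wells; inactive means change under 2 fold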;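 further: initial absorbance extrapolated from kinetic A340 decline of NADH oxidation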
* = called active by the depositor; i = inactive; / = not tested or not shown; + = active, no number; [ ] = remark or other dose.

SMILES	MK inhibit	Autofluor 339	DPM-DC inhibit	Spn PMK inh	NADH coupling	Abs 340nm
Cc1ccc(C)c(-c2nc3cc(N)ccc3o2)c1	4	2.3*	+[fluoresces]	0	3%	1
COCCNC(=O)c1c[nH]c2ccc(S(=O)(=O)N3CCC4(CC3)OCCO4)cc2c1=O	0	2.1*	/	19	10%	1.1
Cc1ccc(C)c(S(=O)(=O)C(C#N)c2nc3ccccc3nc2N2CCOCC2)c1 (configuration not stated)	7	1.2	i	0	3%	1.1
Nc1nc2c(s1)CCc1c-2cnn1-c1ccccc1	0	0.86	+	5	21µM*	0.95
CCOC(=O)CNc1c(-c2ccc(F)cc2)nc2cnccn12	8	2.3*	/	18	13%	1.1
CC1CN(S(=O)(=O)c2ccc(Cl)c(C(F)(F)F)c2)CC(C)O1 (configuration not stated)	7	1	i	13	3%	0.98
CN(C(=O)c1ccc(Cl)c(S(=O)(=O)N2CCOCC2)c1)c1ccccc1C(=O)O	8	1	i	9	6%	0.98
Cc1cc(NCCCCO)n2c(nc3ccccc32)c1C#N	6	3.6*	/	13	10%	1.1
CCCCN(C)c1nc(-c2ccco2)c2c(c1C#N)CC(C)(C)OC2	10	1.8	i	11	7%	1.1
CCn1c(CSc2nnc(-c3ccc4c(c3)OCO4)o2)nc2cc(S(=O)(=O)N(C)C)ccc21	1	1.2	i	15	6%	1
Fc1ccccc1N1CCN(CCCNc2ccc3nncn3n2)CC1	10	1.1	i	6	5%	1.1
CCOC(=O)C1=C(C)NC(C)=C(C(=O)OC)C1c1cccc([N+](=O)[O-])c1 (configuration not stated)	4	0.98	i	1	3%	0.99
CCOC(=O)c1c(SC)nc(SC)c2c1CCC2	0	1.1	i	11	4%	1
Cc1ccc2nc3c(cc(C#N)c(=O)n3CCN3CCOCC3)c(=O)n2c1	7	3*	i	1	9%	1
O=c1c2cc(N3CCOCC3)ccc2[nH]c(=S)n1CCCN1CCCC1	8	2	i	12	8%	1
CCOc1cc(N2CCOCC2)c(OCC)cc1NC(=O)Cc1ccc(OC)c(OC)c1	5	1	i	26*	10%	0.99
Cc1ccc(S(=O)(=O)c2cc3c(=O)n4ccccc4nc3n(C)c2=N)cc1	12	1.9	i	9	13%	0.99
Cc1c(C(=O)COC(C)(C)C)[nH]c2ccccc12	6	1	i	0	4%	1
Cc1occc1C(=O)Nc1sc2c(c1C(N)=O)CCCCC2	1	1.2	i	2	2%	1.1
Cc1cc(C)n(-c2nc(NCC3CCCO3)c3c4c(sc3n2)COC(C)(C)C4)n1 (configuration not stated)	7	3.7*	/	9	8%	1.1
N#Cc1nc(-c2ccccc2Cl)oc1NCC1CCCO1 (configuration not stated)	1	1.7	i	2	6%	1.1
O=C(Nc1ccc2oc(-c3ccccc3Cl)nc2c1)c1ncn[nH]1	12	2.1*	/	0	6%	1.1
CCOC(=O)N1CCN(Cc2nc(N)nc(Nc3ccc(Oc4ccccc4)cc3)n2)CC1	4	1	i	6	5%	1
CCCCCn1c2nc3ccccc3nc2c2c(=O)n(CC3CCCO3)c(C)nc21 (configuration not stated)	5	4*	/	3	4%	1
Cc1nn(Cc2ccccc2Cl)c(C)c1C(=O)N1CCN(c2ccccc2)CC1	2	1	i	12	5%	1
SMILES	MK inhibit	Autofluor 339	DPM-DC inhibit	Spn PMK inh	NADH coupling	Abs 340nm
CCCCS(=O)(=O)c1sc2nc(C)cc(C)c2c1N	8	2*	i	5	13%	1.1
COC(=O)c1c(N)n(-c2cc(OC)cc(OC)c2)c2nc3ccccc3nc12	2	3.4*	/	9	3%	1
COc1ccc(C2C3=C(CC(C)(C)CC3=O)Nc3c2c(=O)[nH]c2nc(C)nn32)cc1 (configuration not stated)	15	2.5*	i	5	16%	1.1
c1cncc(-c2nc(Oc3ccc(-c4nnco4)cc3)c3c4c(sc3n2)CCCC4)c1	0	2.1*	/	12	6%	1
O=C(NC1CCCCCCC1)c1ccc(CNc2c(N3CCOCC3)c(=O)c2=O)cc1	7	1	i	1	4%	1
CN(C)c1ccc2c(O)cc(=O)n(C)c2c1	6	2.3*	/	0	3%	1.1
Cc1cc(-c2ccc(Cl)cc2)n2nc(N)nc2n1	4	3.6*	/	0	2%	1.1
CC(=O)c1c(C)nn(CC(O)Cn2c3c(c4cc(C)ccc42)CCCC3=O)c1C (configuration not stated)	11	5.2*	/	4	8%	1.1
Cc1c(OCC(=O)OC(C)C)ccc2c3c(c(=O)oc12)CCC3	5	1.8	i	4	6%	1.1
Cc1ccc(-n2sc3ccccc3c2=O)cc1S(=O)(=O)N1CCCCC1	100*	1.2	+	20	70%	1.1
Cc1ccc(NCc2nnc(SCC(=O)NCCc3ccccc3)n2C)cc1	7	1	i	14	7%	1
Cn1c(=O)c2c(-c3ccccc3)n(-c3ccccc3O)cc2n(C)c1=O	1	2.2*	i	16	13%	1
COc1ccccc1-c1nn2c(C(F)(F)F)nnc2s1	0	3*	i	5	8%	1.1
Clc1ccc2c(c1)[C@H]1OCC[C@H]1[C@@H](c1ccco1)N2	13	2.3*	+[fluoresces]	8	5%	1
COc1ccccc1CNC(=O)C1CCCN1S(=O)(=O)c1cccc2cccnc12 (configuration not stated)	6	1.1	i	0	2%	1.1
COCCCNC(CC(=O)Nc1ccccc1C(=O)OC)C(=O)O (configuration not stated)	15	1.1	i	3	6%	1.1
CC1CN(c2oc(-c3ccco3)nc2C#N)CC(C)O1 (configuration not stated)	13	3.8*	/	7	10%	1.1
COc1ccc(Cl)cc1CN1CCN(c2nc(C)cc(C)c2C#N)CC1	4	1.2	i	0	1%	0.98
CC1CCCCC1NS(=O)(=O)c1ccc(S(=O)(=O)NCc2ccncc2)cc1 (configuration not stated)	13	1.1	i	16	10%	0.95
c1ccn2c(SCc3ccc4c(c3)OCO4)nnc2c1	48*	0.96	i	12	21%	1
Cc1cc(C)nc(Nc2nc(C)c3cc4c(cc3n2)OCO4)n1	9	3.5*	/	16	13%	1.1
COc1cccc2sc(=NC(=O)c3ccc(S(=O)(=O)N4CCOCC4)cc3)n(C)c12	0	3.1*	i	14	15%	1
